# Data published in PubChem BioAssay (Tox21).
# Inconclusive results are not listed. A call without a number means that no potency is given here. The source made the active and inactive calls. The call rests on the fitted dose curve.
# Target: Acetylcholinesterase (Homo sapiens) (UniProt P22303)
# Assay: Acetylcholinesterase (AChE) small molecule antagonists: fluorescence cell-based qHTS assay (AID 1347398); further: nearly all actives have a fitted effect of over 50% in size
# Details: SH-SY5Y cells; Potency: AChE activity; outcome: AChE activity; series mostly up to 115 µM
# Summary of the method: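 Homogeneous quantitative HTS format. SH-SY5Y cells seeded at 2,000 per well settle overnight at 37 C. Compound pretreatment runs 30 min (37 C, 5% CO2); substrate/probe mix then reacts 40 min at RT before reading 490/520 nm.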
# Chain of Acetylcholinesterase (Homo sapiens) (P22303 whole entry, looked up): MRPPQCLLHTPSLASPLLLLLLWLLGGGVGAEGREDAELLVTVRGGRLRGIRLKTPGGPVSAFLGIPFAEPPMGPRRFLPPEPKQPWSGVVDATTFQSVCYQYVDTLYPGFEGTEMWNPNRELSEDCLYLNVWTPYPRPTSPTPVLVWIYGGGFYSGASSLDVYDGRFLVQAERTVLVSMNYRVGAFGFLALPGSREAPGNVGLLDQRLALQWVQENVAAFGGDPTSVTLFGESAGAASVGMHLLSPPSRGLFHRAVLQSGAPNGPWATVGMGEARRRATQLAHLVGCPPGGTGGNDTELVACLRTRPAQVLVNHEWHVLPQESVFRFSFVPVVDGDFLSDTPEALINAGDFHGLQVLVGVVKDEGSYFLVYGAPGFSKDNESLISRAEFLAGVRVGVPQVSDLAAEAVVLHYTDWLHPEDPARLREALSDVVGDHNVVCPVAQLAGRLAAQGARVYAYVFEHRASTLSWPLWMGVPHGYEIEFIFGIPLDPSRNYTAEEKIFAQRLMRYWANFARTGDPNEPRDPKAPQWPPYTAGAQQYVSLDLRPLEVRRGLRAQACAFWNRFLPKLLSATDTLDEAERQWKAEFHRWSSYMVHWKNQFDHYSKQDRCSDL
row,SMILES,Potency
1,NS(=O)(=O)c1cc2c(cc1Cl)NC(C(Cl)Cl)NS2(=O)=O (stereo not given),inactive
2,CCOC(=O)c1ncn2c1CN(C)C(=O)c1cc(F)ccc1-2,inactive
3,CCN(CC)C(=O)N1CCN(C)CC1,inactive
4,CNC(=O)c1cnn(-c2nc(N)c3ncn([C@@H]4O[C@H](CO)[C@@H](O)[C@H]4O)c3n2)c1,inactive
5,O=C1CCCCCCCCCCCCCCCO1,inactive
6,Cc1ccnc2ccccc12,inactive
7,O=CN1CCOCC1,inactive
8,CCC(=O)OCCOc1ccccc1,inactive
9,CCN(Cc1cccc(S(=O)(=O)O)c1)c1ccc(C(=C2C=CC(=[N+](CC)Cc3cccc(S(=O)(=O)O)c3)C=C2)c2ccc(O)cc2S(=O)(=O)[O-])cc1,inactive
10,O=C(CCCl)NCCc1ccccc1,inactive
11,[Cl][Eu]([Cl])[Cl],inactive
12,C1C[C@@H]2[C@H]3CC[C@H](C3)[C@@H]2C1,inactive
13,C=CC(C)(O)CCCC(C)CCCC(C)CCCC(C)C (stereo not given),inactive
14,O=C(Nc1ccccc1)c1ccccc1O,inactive
15,CCN1CCOCC1,inactive
16,NC(=O)c1ccccc1[N+](=O)[O-],inactive
17,CC(C)(c1ccc(Oc2ccc3c(c2)C(=O)OC3=O)cc1)c1ccc(Oc2ccc3c(c2)C(=O)OC3=O)cc1,inactive
18,c1ccc(CCCc2ccccn2)cc1,inactive
19,CC(C)CCC(=O)CCC(C)C,inactive
20,CCCCCc1ccc(Cl)cc1,inactive

row,SMILES,Potency
1,Cc1cccc(N(C)C(=S)Oc2ccc3c(c2)CCC3)c1,inactive
2,CCCCOc1ccc(N)cc1,inactive
3,O=C1OC(=O)c2ccccc21,inactive
4,CC(C)=CCCC(C)C=O (stereo not given),inactive
5,COC(=O)CCSCCC(=O)OC,inactive
6,COCCO,inactive
7,CN1CCN(C2=Nc3ccccc3Sc3ccc(Cl)cc32)CC1,inactive
8,C=COCCCC,inactive
9,Clc1ccc2nsnc2c1NC1=NCCN1,inactive
10,O=C1c2ccccc2C(=O)c2c(Cl)cccc21,inactive
11,CC1=C(O)C(=O)C(C)O1 (stereo not given),inactive
12,O=C(O)c1c(Cl)cccc1Cl,inactive
13,CC/C=C/CCCCCCCCCCOC(C)=O,inactive
14,O=CCCc1ccccc1,inactive
15,CC(C)(C)C(=O)O,inactive
16,Cc1ccc(N(CCO)CCO)cc1,inactive
17,CC1=C(/C=C/C(C)=C/C=C/C(C)=C\C(=O)O)C(C)(C)CCC1,inactive
18,CCOC(=O)c1ccccc1O,inactive
19,CC1CC(=O)CC(C)(C)C1 (stereo not given),inactive
20,O=C1OC(OC(=O)c2cccnc2Nc2cccc(C(F)(F)F)c2)c2ccccc21 (stereo not given),inactive

# Target: Acetylcholinesterase (Homo sapiens) (UniProt P22303)
# Assay: Acetylcholinesterase (AChE) small molecule antagonists: enzyme-based qHTS assay with human liver microsomes (AID 1347399); further: nearly all actives have a fitted effect of over 60% in size
# Details: Potency: qHTS inhibition; outcome: qHTS inhibition; series mostly up to 115 µM
# Summary of the method: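 Recombinant human AChE (50 mU/mL in the enzyme mix) and human liver microsomes (0.25 mg/mL final) were preincubated with compound and NADPH (0.25 mg/mL final) for 30 min at 37 C. Acetylthiocholine/DTNB was then added; thiocholine was read colorimetrically after 10 min at room temperature.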
row,SMILES,Potency
1,NS(=O)(=O)c1cc2c(cc1Cl)NC(C(Cl)Cl)NS2(=O)=O (stereo not given),inactive
2,CCOC(=O)c1ncn2c1CN(C)C(=O)c1cc(F)ccc1-2,inactive
3,CCN(CC)C(=O)N1CCN(C)CC1,inactive
4,CNC(=O)c1cnn(-c2nc(N)c3ncn([C@@H]4O[C@H](CO)[C@@H](O)[C@H]4O)c3n2)c1,inactive
5,O=C1CCCCCCCCCCCCCCCO1,inactive
6,Cc1ccnc2ccccc12,inactive
7,O=CN1CCOCC1,inactive
8,CCC(=O)OCCOc1ccccc1,inactive
9,CCN(Cc1cccc(S(=O)(=O)O)c1)c1ccc(C(=C2C=CC(=[N+](CC)Cc3cccc(S(=O)(=O)O)c3)C=C2)c2ccc(O)cc2S(=O)(=O)[O-])cc1,inactive
10,O=C(CCCl)NCCc1ccccc1,inactive
11,[Cl][Eu]([Cl])[Cl],inactive
12,C1C[C@@H]2[C@H]3CC[C@H](C3)[C@@H]2C1,inactive
13,C=CC(C)(O)CCCC(C)CCCC(C)CCCC(C)C (stereo not given),inactive
14,O=C(Nc1ccccc1)c1ccccc1O,inactive
15,CCN1CCOCC1,inactive
16,NC(=O)c1ccccc1[N+](=O)[O-],inactive
17,CC(C)(c1ccc(Oc2ccc3c(c2)C(=O)OC3=O)cc1)c1ccc(Oc2ccc3c(c2)C(=O)OC3=O)cc1,inactive
18,c1ccc(CCCc2ccccn2)cc1,inactive
19,CC(C)CCC(=O)CCC(C)C,inactive
20,CCCCCc1ccc(Cl)cc1,inactive

row,SMILES,Potency
1,Cc1cccc(N(C)C(=S)Oc2ccc3c(c2)CCC3)c1,inactive
2,CCCCOc1ccc(N)cc1,inactive
3,O=C1OC(=O)c2ccccc21,inactive
4,CC(C)=CCCC(C)C=O (stereo not given),inactive
5,COC(=O)CCSCCC(=O)OC,inactive
6,COCCO,inactive
7,CN1CCN(C2=Nc3ccccc3Sc3ccc(Cl)cc32)CC1,inactive
8,C=COCCCC,inactive
9,Clc1ccc2nsnc2c1NC1=NCCN1,inactive
10,O=C1c2ccccc2C(=O)c2c(Cl)cccc21,inactive
11,CC1=C(O)C(=O)C(C)O1 (stereo not given),inactive
12,O=C(O)c1c(Cl)cccc1Cl,inactive
13,CC/C=C/CCCCCCCCCCOC(C)=O,inactive
14,O=CCCc1ccccc1,inactive
15,CC(C)(C)C(=O)O,inactive
16,Cc1ccc(N(CCO)CCO)cc1,inactive
17,CC1=C(/C=C/C(C)=C/C=C/C(C)=C\C(=O)O)C(C)(C)CCC1,inactive
18,CCOC(=O)c1ccccc1O,inactive
19,CC1CC(=O)CC(C)(C)C1 (stereo not given),inactive
20,O=C1OC(OC(=O)c2cccnc2Nc2cccc(C(F)(F)F)c2)c2ccccc21 (stereo not given),inactive
